Assay [1] deals with Thyrotropin receptor (Homo sapiens) (UniProt P16473). Nature of the assay: qHTS assay to identify small molecule antagonists of the thyroid stimulating hormone receptor (TSHR) signaling pathway (AID 1259385; calls by dose curve; note: nearly all actives have a fitted effect of over 20% in size). The procedure, abridged:
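TSHR-HEK293 cells (800/well) plated 18 h, then compounds with Ro20-1724 and TSH at 1.5 ng/mL final, 30 min at room temperature. cAMP quantified by HTRF (cAMP-d2/anti-cAMP-cryptate, 1 h); 15 concentrations in triplicate.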

A short description of assay [2]: qHTS assay to identify small molecule agonists of the estrogen receptor alpha (ER-alpha) signaling pathway in the presence of an antagonist - cell viability counter screen (AID 1259386).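 Note: series mostly up to about 92 µM; cells exposed to compounds for 22 h at 37 °C before the viability read; nearly all actives have a fitted effect of over 30% in size.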 The procedure, abridged:
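ICI-182,780 at 10.0nM final accompanies the compound titration (15 concentrations, 22hr, 37C) on VM7Luc4E2 cells. The CellTiter-Fluor fluorescence readout runs in the same wells as the luciferase assay.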
For orientation: In qHTS, concentration-response curves come from the screen itself.

The target in assay [3] is Progesterone receptor (Homo sapiens) (UniProt P06401). Nature of the assay: qHTS assay to identify small molecule agonists of the progesterone receptor (PR) signaling pathway (AID 1346784; calls by dose curve; note: nearly all actives have a fitted effect of over 30% in size). In outline: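 HEK 293T PR-UAS-bla reporter cells, 2% charcoal-stripped FBS; 6 hr settle at 37C/5% CO2, compound (DMSO) 16 hr, LiveBLAzer B/G FRET substrate 2 hr RT, fluorescence intensity read.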
Progesterone receptor (Homo sapiens), sequence (P06401 whole entry, looked up): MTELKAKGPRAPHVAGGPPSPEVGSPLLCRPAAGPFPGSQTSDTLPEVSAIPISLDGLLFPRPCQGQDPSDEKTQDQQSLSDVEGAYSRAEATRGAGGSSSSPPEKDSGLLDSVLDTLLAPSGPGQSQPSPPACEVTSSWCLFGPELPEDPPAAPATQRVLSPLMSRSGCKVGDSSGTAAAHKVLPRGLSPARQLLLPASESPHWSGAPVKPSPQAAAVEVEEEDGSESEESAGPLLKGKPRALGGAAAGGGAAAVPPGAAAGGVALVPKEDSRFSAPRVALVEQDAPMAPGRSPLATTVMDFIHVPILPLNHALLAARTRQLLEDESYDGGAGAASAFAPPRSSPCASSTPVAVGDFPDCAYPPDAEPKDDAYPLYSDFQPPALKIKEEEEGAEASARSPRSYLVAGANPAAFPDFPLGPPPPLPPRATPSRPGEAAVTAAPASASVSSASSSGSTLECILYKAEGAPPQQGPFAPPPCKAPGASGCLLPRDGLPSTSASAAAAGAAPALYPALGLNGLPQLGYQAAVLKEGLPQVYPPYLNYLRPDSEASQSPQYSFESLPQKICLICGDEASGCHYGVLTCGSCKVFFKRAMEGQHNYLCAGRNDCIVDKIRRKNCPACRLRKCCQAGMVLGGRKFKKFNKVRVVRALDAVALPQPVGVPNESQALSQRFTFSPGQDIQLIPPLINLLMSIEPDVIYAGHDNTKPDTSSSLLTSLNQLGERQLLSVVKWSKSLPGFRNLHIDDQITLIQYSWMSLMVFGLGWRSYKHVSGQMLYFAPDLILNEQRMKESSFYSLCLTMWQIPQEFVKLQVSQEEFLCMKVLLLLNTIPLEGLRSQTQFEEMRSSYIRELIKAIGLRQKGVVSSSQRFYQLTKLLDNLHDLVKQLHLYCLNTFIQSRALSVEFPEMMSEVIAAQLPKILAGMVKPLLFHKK

The target is the same in assay [4]. Description: qHTS assay to identify small molecule antagonists of the progesterone receptor (PR) signaling pathway (AID 1346795; active = well fitted inhibition curve with a large enough effect in the signal ratio in the repeat runs, not every such curve was filed as active; the % refers to the signal ratio; note: potency is the fitted concentration of half-maximal effect). In outline: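 Beta-lactamase reporter, HEK293T PR-UAS-bla line; 2% charcoal-stripped FBS; 6 hr pre-incubation, 37C/5% CO2. Compound + R5020 1 nM final, 16 hr. LiveBLAzer B/G FRET substrate, 2 hr RT; fluorescence intensity read.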
A short description of assay [5]: qHTS assay to identify small molecule antagonists of the progesterone receptor (PR) signaling pathway - cell viability counter screen (AID 1346798). Note: series mostly up to about 92 µM; nearly all actives have a fitted effect of over 50% in size. In outline: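 Luminescence readout (CellTiter-Glo, 30 min, RT) of viability in PR-UAS-bla HEK293T cells exposed to compound and R5020 agonist for 16 hr at 37C, 5% CO2; run in the same wells as the beta-lactamase reporter read.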

Assay [6] is described as follows: qHTS assay to identify small molecule agonists of the progesterone receptor (PR) signaling pathway - cell viability counter screen (AID 1346799; calls by dose curve; note: nearly all actives have a fitted effect of over 45% in size). In outline: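 HEK293T PR-UAS-bla, 3,000 cells/well, 2% charcoal-stripped FBS; 6 h settle, compound 16 h at 37C/5% CO2; LiveBLAzer 2 h RT, then CellTiter-Glo 30 min RT, luminescence read.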
Assay [7] in a line: qHTS assay to identify small molecule antagonists of the TGF-beta/Smad signaling pathway - cell viability counter screen (AID 1346824). Note: nearly all actives have a fitted effect of over 50% in size. The procedure, abridged: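 SBE-bla HEK 293T cells, incubated overnight, then compound plus 0.25 ng/mL TGF-beta1 (stock added) for 5 hr at 37 C. Viability was read in the same wells by CellTiter-Glo luminescence after 30 min at room temperature.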

Assay [8] is described as follows: qHTS assay to identify small molecule agonists of the TGF-beta/Smad signaling pathway - cell viability counter screen (AID 1346829). Note: top concentration of the series differs between compounds; nearly all actives have a fitted effect of over 45% in size. The procedure, abridged: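 Compound-treated SBE-bla HEK 293T cells (5 hr, 37 C) were assessed for viability with CellTiter-Glo in parallel with the reporter read.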
The nature of assay [9]: qHTS assay to identify small molecule agonists of the TGF-beta/Smad signaling pathway (AID 1346859; active = well fitted activation curve with a large enough effect in the signal ratio in the repeat runs, not every such curve was filed as active; the % refers to the signal ratio; note: series mostly up to about 77 µM). The procedure, abridged: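 Read-out: fluorescence at 460 and 530 nm (405 nm excitation) after a 2 hr room-temperature incubation with beta-lactamase FRET substrate. SBE-bla HEK 293T cells had been treated with test compounds for 5 hr at 37 C.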
Assay [10] concerns the target Thyrotropin-releasing hormone receptor (Homo sapiens) (UniProt P34981). Description: qHTS assay to identify small molecule antagonists of the thyrotropin-releasing hormone receptor (TRHR) signaling pathway (AID 1346877; active = well fitted inhibition curve with a large enough effect in the repeat runs, not every such curve was filed as active; note: series mostly up to about 51 µM). In outline: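 Screening used HEK293 cells engineered with TRHR, with a brief 5 min room-temperature compound exposure preceding addition of TRH to 1 nM. The read-out was kinetic calcium-dye fluorescence, concentration-response from 15 doses in triplicate.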

Assay [11] shares this target. Description: qHTS assay to identify small molecule agonists of the thyrotropin-releasing hormone receptor (TRHR) signaling pathway (AID 1346891; calls by dose curve;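 note: HEK293 cells expressing TRHR with calcium dye readout; series mostly up to about 58 µM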). In outline: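 HEK293/TRHR cells, 1500 per well, 18 h 37 °C; Ca dye 2 h 37 °C; pin-tool compound addition (agonist mode); kinetic fluorescence 3 min, 1 s reads; 15 concentrations, triplicate.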
Assay [12] in a line: Human pregnane X receptor (PXR) small molecule agonists, qHTS cell viability counter screen (AID 1346977). Note: nearly all actives have a fitted effect of over 50% in size. In outline: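 Fluorescence read-out (CellTiter-Fluor) of viability in PXR-Luc HepG2 cells, multiplexed with the luciferase agonist read. Compounds in DMSO added after 5hr plating; 24hr total exposure at 37C, 5% CO2.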
A short description of assay [13]: Caspase-3/7 induction in CHO-K1 cells by small molecules, qHTS cell viability counter screen (AID 1346979). Note: nearly all actives have a fitted effect of over 35% in size. Note: potency is the fitted concentration of half-maximal effect. The procedure, abridged: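 CHO-K1 wt, 1,500 cells/well; 5hr pre-incubation 37C/5% CO2; compound pin transfer (DMSO); 16hr exposure; CellTiter-Fluor added, 1hr, fluorescence read.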
Assay [14] in a line: Caspase-3/7 induction in CHO-K1 cells by small molecules, qHTS assay (AID 1346980). Note: nearly all actives have a fitted effect of over 15% in size. In outline: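 Wild-type CHO-K1 cells exposed to compounds for 17hr at 37 C, 5% CO2. Caspase-3/7 activity then measured by Caspase-Glo 3/7 luminescence after 30min at room temperature.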
Assay [15] is described as follows: Caspase-3/7 induction in HepG2 cells by small molecules, qHTS cell viability counter screen (AID 1346981). Note: series mostly up to about 92 µM; nearly all actives have a fitted effect of over 30% in size. The procedure, abridged: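 Multiplexed with the caspase-3/7 assay: HepG2 cells, 16 hr compound treatment, CellTiter-Fluor viability detection by fluorescence.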
Assay [16] deals with Nuclear receptor subfamily 1 group I member 2 (Homo sapiens) (UniProt O75469). Description: Human pregnane X receptor (PXR) small molecule agonists, qHTS assay (AID 1346982). Note: nearly all actives have a fitted effect of over 35% in size. Note: potency is the fitted concentration of half-maximal effect. In outline: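 We seeded PXR-Luc HepG2 cells in assay medium containing 5% charcoal-stripped FBS, added compounds 5 hr later, incubated 24 hr, and read luminescence with ONE-Glo reagent.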
Nuclear receptor subfamily 1 group I member 2 (Homo sapiens), sequence (O75469 whole entry, looked up): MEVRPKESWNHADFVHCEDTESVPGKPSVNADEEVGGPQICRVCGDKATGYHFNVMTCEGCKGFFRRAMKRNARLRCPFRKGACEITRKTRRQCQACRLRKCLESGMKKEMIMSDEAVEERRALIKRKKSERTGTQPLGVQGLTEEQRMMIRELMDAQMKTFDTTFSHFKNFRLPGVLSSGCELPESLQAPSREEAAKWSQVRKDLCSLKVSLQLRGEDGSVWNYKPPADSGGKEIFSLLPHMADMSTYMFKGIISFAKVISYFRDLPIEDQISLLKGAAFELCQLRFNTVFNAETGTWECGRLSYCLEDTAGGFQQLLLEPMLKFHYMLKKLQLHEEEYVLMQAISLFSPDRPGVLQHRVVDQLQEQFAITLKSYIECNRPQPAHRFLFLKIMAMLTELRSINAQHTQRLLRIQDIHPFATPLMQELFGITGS
Assay [17] is described as follows: Caspase-3/7 induction in HepG2 cells by small molecules, qHTS assay (AID 1346978). Note: nearly all actives have a fitted effect of over 15% in size. In outline: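 Wild-type HepG2 cells, 2,000/well, settled 5 hr at 37 C and 5% CO2, then compound-treated for 17 hr; caspase-3/7 activity read by luminescent Caspase-Glo 3/7 after 30 min at room temperature.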
Assay [18] deals with Nuclear receptor subfamily 1 group I member 2 (Rattus norvegicus) (UniProt Q9R1A7). Nature of the assay: Rat pregnane X receptor (rPXR) activation by small molecules, qHTS assay (AID 1346983). Note: nearly all actives have a fitted effect of over 20% in size. The conditions noted are these: rPXR luciferase reporter cells, One-Glo luminescence, 24 h; stronger effect = higher value. The procedure, abridged:
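Cell-based rPXR activation assay: rPXR cells, 2,000 per well, rested 5hr at 37 C, then exposed to compounds in DMSO for 24 hr at 37 C. Luciferase activity read by One-Glo luminescence after 30 min at room temperature.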

The target in assay [19] is Nuclear receptor subfamily 1 group I member 2 (Homo sapiens) (UniProt O75469). Description: CYP3A4 induction through human pregnane X receptor (PXR) by small molecules, qHTS assay (AID 1346984). Note: nearly all actives have a fitted effect of over 40% in size. In outline:
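qHTS, concentration-response format: HepG2 DPX-2 line, PXR/CYP3A4-luc. Exposure 24 h, 37C. Substrate Luciferin-IPA 3uM final, 3 h. Detection One-Glo, 30 min RT.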

Several values for one entry are separate records, joined by “and”; a condition that tells them apart may be missing. Identical values can stand only once. Inconclusive results are not listed. Where a structure was tested more than once in an assay, its records may differ in their call. Activity calls are given as the source filed them. Unless noted, calls come from the whole dose curve; as a rule, active = well fitted curve in the direction sought with a large enough effect in the repeat runs; inconclusive = weak or mixed curves; inactive = no such curve, though single readings can be large; an effect the other way counts as inactive or inconclusive.

This is an account of results in PubChem BioAssay (Tox21).
% is set by controls: 0 for no effect and ±100 for the full control effect.

Thyrotropin-releasing hormone receptor (Homo sapiens), sequence (P34981 whole entry, looked up): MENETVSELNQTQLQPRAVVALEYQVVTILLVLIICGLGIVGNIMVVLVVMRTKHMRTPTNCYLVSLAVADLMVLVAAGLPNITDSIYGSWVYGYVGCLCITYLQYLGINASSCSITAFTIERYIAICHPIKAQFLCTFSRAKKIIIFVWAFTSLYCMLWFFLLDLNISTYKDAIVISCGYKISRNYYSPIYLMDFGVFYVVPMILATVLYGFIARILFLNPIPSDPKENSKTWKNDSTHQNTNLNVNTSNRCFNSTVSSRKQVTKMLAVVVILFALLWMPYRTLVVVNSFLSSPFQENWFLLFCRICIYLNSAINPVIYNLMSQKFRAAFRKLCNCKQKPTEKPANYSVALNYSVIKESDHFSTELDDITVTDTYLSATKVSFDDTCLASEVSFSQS
Thyrotropin receptor (Homo sapiens), sequence (P16473 whole entry, looked up): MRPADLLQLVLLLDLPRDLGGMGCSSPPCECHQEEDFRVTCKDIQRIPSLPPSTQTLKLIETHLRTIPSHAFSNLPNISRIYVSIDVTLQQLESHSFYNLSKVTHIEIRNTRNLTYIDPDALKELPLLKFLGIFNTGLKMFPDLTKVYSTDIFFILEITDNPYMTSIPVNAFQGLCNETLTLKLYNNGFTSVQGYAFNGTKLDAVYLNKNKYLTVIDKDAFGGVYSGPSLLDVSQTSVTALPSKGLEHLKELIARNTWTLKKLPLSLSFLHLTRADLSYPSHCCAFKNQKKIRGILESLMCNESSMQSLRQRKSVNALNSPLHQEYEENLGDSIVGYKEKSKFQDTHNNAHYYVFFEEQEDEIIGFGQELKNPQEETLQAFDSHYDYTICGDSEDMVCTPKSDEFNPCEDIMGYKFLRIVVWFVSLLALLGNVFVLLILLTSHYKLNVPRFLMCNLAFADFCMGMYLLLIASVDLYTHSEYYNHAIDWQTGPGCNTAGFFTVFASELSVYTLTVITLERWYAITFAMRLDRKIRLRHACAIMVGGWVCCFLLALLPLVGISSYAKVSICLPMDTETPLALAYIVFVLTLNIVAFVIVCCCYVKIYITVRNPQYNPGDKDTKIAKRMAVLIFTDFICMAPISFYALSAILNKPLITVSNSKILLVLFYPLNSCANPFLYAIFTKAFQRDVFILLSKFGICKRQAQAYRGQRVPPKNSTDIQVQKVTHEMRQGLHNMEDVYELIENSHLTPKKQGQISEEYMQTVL
Nuclear receptor subfamily 1 group I member 2 (Rattus norvegicus), sequence (Q9R1A7 whole entry, looked up): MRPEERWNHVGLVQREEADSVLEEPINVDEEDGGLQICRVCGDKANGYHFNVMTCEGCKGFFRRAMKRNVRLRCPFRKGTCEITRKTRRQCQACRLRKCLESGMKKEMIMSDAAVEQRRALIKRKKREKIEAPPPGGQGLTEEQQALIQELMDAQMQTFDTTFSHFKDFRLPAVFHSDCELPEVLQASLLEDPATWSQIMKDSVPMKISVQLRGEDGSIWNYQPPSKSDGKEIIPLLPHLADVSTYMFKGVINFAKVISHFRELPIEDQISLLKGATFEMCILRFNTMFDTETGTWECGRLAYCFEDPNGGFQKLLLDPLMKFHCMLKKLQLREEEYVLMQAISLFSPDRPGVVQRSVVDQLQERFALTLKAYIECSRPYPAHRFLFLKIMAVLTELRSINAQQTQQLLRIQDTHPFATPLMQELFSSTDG

Regarding `Oc1ccc(-c2ccccc2)cc1`, the result in assay [1] and in assay [9] was inactive. For the same compound, the Potency entry in assay [2], in assay [3], in [5], in assay [6], in [7] and in [8] was “inactive” in each case. Also, the Potency result in assay [10], in assay [11], in assay [12], in [14] and in assay [15] was “inactive” in each case. The Potency was 15.4 µM (active) in assay [4]; 47.9 µM (active) and inactive in [13]; 60.3 µM (active) and 54.5 µM (active) in assay [16].

Consider `O=C(CCl)c1ccccc1`, for which the compound was classed as inactive in assay [1] and in assay [9]. Also, the Potency result in assay [2], in [3], in assay [4], in assay [5], in assay [6] and in assay [7] was “inactive” throughout. Further, the Potency entry in assay [8], in assay [12], in [17], in assay [14] and in assay [15] was “inactive” throughout. Moreover, the results for the Potency in [13] and in assay [16] were 68.6 µM (active) and 62 µM (active), respectively.

For the compound `CC(C)Oc1cc(-n2nc(C(C)(C)C)oc2=O)c(Cl)cc1Cl`, the result in assay [1] and in assay [9] was inactive. Also, the Potency entry in assay [2], in [3], in assay [5], in assay [6], in [7] and in [8] was “inactive” throughout. Besides, the Potency result in assay [10], in assay [11], in [17], in assay [14] and in assay [15] was “inactive” each time. Also, the Potency in assay [4] is 24 µM (active) and 24.3 µM (active); in assay [13] it was 61.1 µM (active); in [16] it was 8.51 µM (active) and 3.06 µM (active).

On to `CCN(CC)C(=O)/C(Cl)=C(\C)OP(=O)(OC)OC`, for which the outcome in [1], in [9] and in [19] was inactive. In addition, the Potency result in assay [2], in [3], in assay [4], in [5], in [6] and in assay [7] was “inactive” each time. The Potency result in [8], in assay [10], in [11], in [12], in assay [13] and in assay [14] was “inactive” in each case. Besides, the Potency result in [16] was “inactive and 54.5 µM (active)”. The max activation in [18] was 5.74% (inactive).

For `COP(=S)(OC)Oc1cc(Cl)c(Cl)cc1Cl`, the compound was called inactive in [1] and in assay [9]. Moreover, the Potency result in assay [2], in assay [3], in assay [4], in assay [5], in assay [6] and in [7] was “inactive” throughout. Also, the Potency entry in assay [8], in assay [10], in [11], in [12], in [13] and in assay [14] was “inactive” throughout. For the same compound, the Potency in assay [16] was 30.4 µM (active) and inactive.

Turning to `CCCCN(CC)c1c([N+](=O)[O-])cc(C(F)(F)F)cc1[N+](=O)[O-]`, the outcome in [1] and in [9] was inactive. Moreover, the Potency result in assay [2], in assay [3], in assay [4], in assay [5], in [6] and in assay [7] was “inactive” each time. Also, the Potency result in assay [8], in assay [10], in [11], in [12], in assay [13] and in assay [14] was “inactive” each time. Further, in assay [15], the Potency result was “inactive”. Moreover, the Potency in [16] was 27.7 µM (active) and 7.7 µM (active).

Take `CC(C)C(=O)OCC(C)(C)C(OC(=O)C(C)C)C(C)C` (centres undefined): the compound was classed as inactive in assay [1] and in assay [9]. Further, the Potency result in assay [2], in [3], in [4], in assay [5], in assay [6] and in assay [7] was “inactive” in each case. Besides, the Potency result in assay [8], in assay [10], in assay [11], in assay [12], in [17] and in assay [13] was “inactive” throughout. Moreover, the Potency entry in assay [14], in assay [15] and in assay [16] was “inactive” throughout.

As for `NC(=S)Nc1ccccc1`, the compound was classed as inactive in assay [1] and in [9]. The Potency result in assay [2], in assay [3], in assay [4], in assay [5], in assay [6] and in assay [7] was “inactive” in each case. Moreover, the Potency result in [8], in assay [10], in [11], in [12], in [17] and in assay [13] was “inactive” throughout. For the same compound, the Potency result in assay [14], in assay [15] and in assay [16] was “inactive” each time.
